Measured values from the supplement of paper PMC12297408.
Counter-ions that a name gives are not always drawn. Unmarked numbers belong to inactive results.

Each molecule was assayed on Plasmodium falciparum NF54/iGP1_RE9H ulg8 stage V gametocytes (assay: gametocyte viability (luciferase signal relative to DMSO control) (% of DMSO control); higher = less gametocytocidal activity, active = 50 or less). Conditions: concentration: 1 µM; exposure time: 72 h.
Experimental: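 Synchronous P. falciparum NF54/iGP1_RE9H ulg8 mature stage V gametocytes (day 12) were exposed to Cayman Epigenetics Screening Library compounds at 10 µM or 1 µM for 72 h at 37 °C. Viability was read as RE9H luciferase bioluminescence, normalised to DMSO plate controls (100%); 50 µM methylene blue was the positive control.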
In the case of `COc1cc(OC)c2c(=O)[nH]c(-c3cc(C)c(OCCO)c(C)c3)nc2c1`, the gametocyte viability is reported as 94.1.
With `O=C(Nc1cccc(Br)c1)c1cccc(S(=O)(=O)N2CCCCCC2)c1` the gametocyte viability was 85.8.
`CNCCN1CCC(OCc2ccccc2)CC1` [MS049 (hydrochloride)] was tested, and the gametocyte viability was 84.2.
`Cc1cc(C)cc(C(=O)NOCCCCCC(=O)NO)c1` was tested, and the gametocyte viability was 92.1.
For `COC(=O)c1ccc(N2CCN(C)CC2)c(NC(=O)c2cccc(OC)c2)c1`, the gametocyte viability was 85.8.
`Clc1cc2c(NC3CCCC3)nnc(-c3ccncc3)c2cc1Cl` showed a gametocyte viability of 83.9.
`CCCCCCCCOC(=O)C(O)CCC(=O)O` (stereo not drawn) [Octyl-α-hydroxyglutarate] showed a gametocyte viability of 92.4.
`CC(C)N(CCCNC(=O)Nc1ccc(C(C)(C)C)cc1)C[C@H]1O[C@@H](n2cc(Br)c3c(N)ncnc32)[C@H](O)[C@@H]1O` was tested, and the gametocyte viability was 88.
For `O=C1CCc2c(ccc3ccccc23)O1` [Splitomicin], the gametocyte viability was 86.2.
Work on `CS(=O)(=O)c1ccc(-c2cnc(NCc3ccco3)n3cnnc23)cc1` yielded a gametocyte viability of 88.5.
`Oc1cc(O)cc(/C=C/c2ccc(Br)cc2)c1` [4'-bromo-Resveratrol] gave a gametocyte viability of 51.7.
`Cc1cc(Nc2ccc(NC(=O)c3ccc(Nc4ccnc5ccccc45)cc3)cc2)nc(N)n1` was tested, and the gametocyte viability was 31.4 (active).
`CCC(CC)(NC(=O)C(C)C)C(=O)N[C@@H](CCCN=C(N)N)C(=O)NC1(C(=O)NC(c2ccc(F)cc2)c2ccc(F)cc2)CCCC1` was tested, and the gametocyte viability was 82.6.
For `NC(=O)[C@H](CCCN=C(N)CF)NC(=O)c1ccccc1` [F-Amidine (trifluoroacetate salt)], the gametocyte viability was 103.
`Nc1ccccc1NC(=O)c1ccc(CNC(=O)OCc2cccnc2)cc1` was tested, and the gametocyte viability was 83.8.
`CCOC(=O)Nc1cc(-c2ccc(C)c(NS(C)(=O)=O)c2)nn2c(C)nnc12` [Bromosporine] showed a gametocyte viability of 86.5.
Work on `CN=C(NC)NCCCNCCCNCCCNC(=NC)NC` [Lysine-specific Demethylase Inhibitor (1C) (hydrochloride)] yielded a gametocyte viability of 85.5.
With `CN(C)CCCNC(=O)c1ccc(-c2cc(O)c3ncccc3c2)cc1` the gametocyte viability was 85.2.
With `O=C(NO)c1ccc(CC(=O)N(CCO)c2ccccc2)cc1` the gametocyte viability was 88.9.
In the case of `CC(=O)Nc1ccc(NC(=S)NC(=O)c2ccc(C(C)(C)C)cc2)cc1` [Tenovin-1], the gametocyte viability is reported as 81.3.

Same assay, conditions: concentration: 10 µM; exposure time: 72 h
Molecule `COc1cc(OC)c2c(=O)[nH]c(-c3cc(C)c(OCCO)c(C)c3)nc2c1` has a gametocyte viability of 92.5.
`O=C(Nc1cccc(Br)c1)c1cccc(S(=O)(=O)N2CCCCCC2)c1` was tested, and the gametocyte viability was 69.8.
With `CNCCN1CCC(OCc2ccccc2)CC1` [MS049 (hydrochloride)] the gametocyte viability was 79.7.
With `Cc1cc(C)cc(C(=O)NOCCCCCC(=O)NO)c1` the gametocyte viability was 64.9.
`COC(=O)c1ccc(N2CCN(C)CC2)c(NC(=O)c2cccc(OC)c2)c1` gave a gametocyte viability of 82.1.
Molecule `Clc1cc2c(NC3CCCC3)nnc(-c3ccncc3)c2cc1Cl` has a gametocyte viability of 71.7.
Work on `CCCCCCCCOC(=O)C(O)CCC(=O)O` (stereo not drawn) [Octyl-α-hydroxyglutarate] yielded a gametocyte viability of 95.4.
With `CC(C)N(CCCNC(=O)Nc1ccc(C(C)(C)C)cc1)C[C@H]1O[C@@H](n2cc(Br)c3c(N)ncnc32)[C@H](O)[C@@H]1O` the gametocyte viability was 49.3 (active).
Work on `O=C1CCc2c(ccc3ccccc23)O1` [Splitomicin] yielded a gametocyte viability of 80.9.
For `CS(=O)(=O)c1ccc(-c2cnc(NCc3ccco3)n3cnnc23)cc1`, the gametocyte viability was 91.4.
In the case of `Oc1cc(O)cc(/C=C/c2ccc(Br)cc2)c1` [4'-bromo-Resveratrol], the gametocyte viability is reported as 6.07 (active).
In the case of `Cc1cc(Nc2ccc(NC(=O)c3ccc(Nc4ccnc5ccccc45)cc3)cc2)nc(N)n1`, the gametocyte viability is reported as 2.18 (active).
In the case of `CCC(CC)(NC(=O)C(C)C)C(=O)N[C@@H](CCCN=C(N)N)C(=O)NC1(C(=O)NC(c2ccc(F)cc2)c2ccc(F)cc2)CCCC1`, the gametocyte viability is reported as 82.6.
Molecule `NC(=O)[C@H](CCCN=C(N)CF)NC(=O)c1ccccc1` [F-Amidine (trifluoroacetate salt)] has a gametocyte viability of 95.9.
With `Nc1ccccc1NC(=O)c1ccc(CNC(=O)OCc2cccnc2)cc1` the gametocyte viability was 88.
`CCOC(=O)Nc1cc(-c2ccc(C)c(NS(C)(=O)=O)c2)nn2c(C)nnc12` [Bromosporine] gave a gametocyte viability of 83.1.
Work on `CN=C(NC)NCCCNCCCNCCCNC(=NC)NC` [Lysine-specific Demethylase Inhibitor (1C) (hydrochloride)] yielded a gametocyte viability of 81.1.
In the case of `CN(C)CCCNC(=O)c1ccc(-c2cc(O)c3ncccc3c2)cc1`, the gametocyte viability is reported as 49.8 (active).
Work on `O=C(NO)c1ccc(CC(=O)N(CCO)c2ccccc2)cc1` yielded a gametocyte viability of 93.5.
Molecule `CC(=O)Nc1ccc(NC(=S)NC(=O)c2ccc(C(C)(C)C)cc2)cc1` [Tenovin-1] has a gametocyte viability of 81.9.
